TRHR agonist = qHTS for Small Molecule Agonists and Allosteric Enhancers of Human TRH Receptor: Primary Screen for Agonists; Thyrotropin-releasing hormone receptor (Homo sapiens), P34981; TRHR cells, calcium flux fluo-8, FDSS agonist mode; activation, % at 2 µM; 360,000 tested, 0.18% active; AID 493084, 2011
Target sequence (P34981 whole entry, looked up): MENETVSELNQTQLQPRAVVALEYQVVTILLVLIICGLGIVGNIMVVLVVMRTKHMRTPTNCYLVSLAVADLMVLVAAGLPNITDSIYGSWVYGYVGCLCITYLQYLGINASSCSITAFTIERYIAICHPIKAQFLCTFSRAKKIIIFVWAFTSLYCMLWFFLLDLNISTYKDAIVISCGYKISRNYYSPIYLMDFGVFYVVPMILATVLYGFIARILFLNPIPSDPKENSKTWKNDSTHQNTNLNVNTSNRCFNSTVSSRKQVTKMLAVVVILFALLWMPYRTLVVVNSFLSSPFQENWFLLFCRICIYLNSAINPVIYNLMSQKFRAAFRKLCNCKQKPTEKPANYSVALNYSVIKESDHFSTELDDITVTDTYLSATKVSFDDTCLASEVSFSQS
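TRHR-expressing cells loaded with fluo-8 calcium dye; 23 nL library compound pin-transferred, kinetic FDSS fluorescence (Ex 480/Em 530) recorded about 180 s for agonist-induced calcium release, before a 10 nM TRH EC20 addition for potentiator mode.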
D1 antagonist = Antagonist of Human D 1 Dopamine Receptor: qHTS. D(1A) dopamine receptor (Homo sapiens), P21728. HEK293 TREx D1 cells, calcium flux, dopamine EC80; stronger effect = lower value. activity change, negative = inhibition, % at 10 µM. 360,000 tested, 3.2% active; in the data active = activity change below about -30%
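Tetracycline-induced HEK293 T-REx cells with force-coupled D1 receptor were loaded with a no-wash calcium dye. Compound was added after a 10 s baseline and read kinetically for 180 s; EC80 dopamine was then added and calcium flux followed another 180 s.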
TRHR PAM = qHTS for Small Molecule Agonists and Allosteric Enhancers of Human TRH Receptor: Primary Screen for Enhancers; TRHR cells, fluo-8 calcium fluorescence, EC20 TRH enhancement; enhancement, % at 2 µM; Thyrotropin-releasing hormone receptor (Homo sapiens), P34981; 360,000 tested, 0.66% active; AID 493056, 2011; in the data active = enhancement above about 30%
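TRHR-expressing cells loaded with fluo-8 calcium dye were read kinetically (ex 480/em 530) during compound addition, then stimulated with an EC20 of TRH (10 nM final). Enhancement of the Gq-mediated intracellular calcium response was scored.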
D1 PAM = Potentiators of Human D1 Dopamine Receptor: qHTS. D(1A) dopamine receptor (Homo sapiens), P21728. HEK293 TREx D1 cells, calcium flux, dopamine EC20 potentiation. potentiation, % at 10 µM. 360,000 tested, 0.036% active. AID 504651, 2011; in the data active = potentiation above about 30%
D1 agonist = Allosteric Agonists of the Human D1 Dopamine Receptor: qHTS; D(1A) dopamine receptor (Homo sapiens), P21728; HEK293 T-REx D1 cells, calcium flux, agonist mode; activation, % at 2 µM; 360,000 tested, 1% active; AID 504660, 2011
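Agonism was scored from calcium flux recorded over 180 s (1 read/s) after pintool compound addition, following a 10-cycle baseline. Cells were inducible force-coupled HEK293 TREx D1, plated overnight at 30 C and loaded with no-wash calcium dye.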
Of the large screens only hits and unclear results are named; the others gave an inactive call. In the library only some 4.7% were active in any assay of this set; here they are far more common. Rule as the data show it, unless noted: active = activation above about 30%; inactive = the rest.

COc1cc(O)c(C(CCN2CCN(c3ccccc3)CC2)c2cc(OC)c(OC)c(OC)c2)c(OC)c1 (centres undefined)	D1 antagonist -86.9
COc1cc(OC)c(NC(=O)c2ccco2)cc1Cl	none
CCOc1ccc(NC(=O)C(C)Sc2nnnn2C)cc1 (centres undefined)	D1 antagonist -32
CCSc1ncc(Cl)c(C(=O)Nc2ccc(S(=O)(=O)N3CCC(C)CC3)cc2)n1	none
CCc1ccc(OCC(=O)NNC(=O)c2cc(S(=O)(=O)N3CCOCC3)ccc2N2CCCC2)cc1	none
CN(CC1CCOCC1)C(=O)CC1C(=O)NCCN1Cc1cccc(C(F)(F)F)c1 (centres undefined)	D1 antagonist -76.7
COc1ccc2cc(C(=O)N3CCN(Cc4ccc5c(c4)OCO5)CC3)[nH]c2c1	D1 agonist 33
COc1ccc(NC(=O)CCCc2nnc3n(C(C)C)c(=O)c4sccc4n23)cc1Cl	none
Cc1cccc2cc3c(N)c(C(=O)N4CCOCC4)sc3nc12	D1 agonist 49
Cc1ccc(CNC(=O)CS(=O)Cc2nc(-c3ccccc3Cl)oc2C)cc1 (centres undefined)	D1 antagonist -42
O=C(N/N=C/c1c[nH]c2ccccc12)c1cccc([N+](=O)[O-])c1	none
CC1(OC(=O)CCc2ccccc2)C(=O)C=C2C=C(c3ccc(C#N)cc3)N(c3ccccc3)C=C2C1=O (centres undefined)	D1 antagonist -36.8
Cc1cccc(Cn2c(C)c(C)c3cc(C(=O)NCCN4CCOCC4)ccc32)c1	none
O=C(NC1CCCc2c1cnn2-c1ccc(F)cc1F)c1ccccn1 (centres undefined)	none
CC1=CC(=O)C=C(C)C1=NOS(=O)(=O)c1ccccc1	none
COc1ccc(OCC(=O)NNC(=O)Nc2cccc(Cl)c2)cc1	TRHR PAM 34
Cc1ccc(SCc2c(C(=O)N/N=C/c3ccoc3)nnn2-c2nonc2N)cc1	D1 antagonist -45
CCN1CCN(c2ncnc3c2cnn3-c2cc(Cl)ccc2C)CC1	none
CCc1ccc(NC(=O)Cn2nc3c4ccccc4n(Cc4ccccc4)cc-3c2=O)cc1	none
CCOC(=O)c1nnc2c(-c3ccc(Cl)cc3)c(C)nn2c1C	none
CCN1CCN(c2ccc(S(=O)(=O)N3CCCCC3)cc2NC(=O)Cc2ccc(Cl)c(Cl)c2)CC1	D1 antagonist -55, D1 agonist 101
COc1ccc(NS(=O)(=O)c2ccc(O)c(NC(=O)c3cc4c(C)nn(-c5ccc(F)cc5)c4s3)c2)cc1	none
CCCCNC(=O)CSC1=Nc2ccccc2C2=NC(CCC(=O)NCc3ccccc3OC)C(=O)N12 (centres undefined)	none
COc1cccc2c1Oc1ncccc1N(c1ccc(C(=O)NCc3ccccc3C)s1)C2	none
Cc1cc(S(=O)(=O)NC2CCCCC2)c(C)s1	D1 antagonist -30.4
O=C(CNC(=O)c1ccccc1Cl)OC(C(=O)Nc1cc(C(F)(F)F)ccc1Cl)c1ccccc1 (centres undefined)	none
Cc1c(C(=O)N2CCOCC2)c(S(=O)(=O)Nc2cccc(C#N)c2)c(C)n1C	D1 antagonist -49.5
CCOC(=O)Nc1ccc2c(c1)N(CCCN(C)C)c1ccccc1CC2	D1 agonist 38
Cc1cccc(NC(=O)NC2CCCCCCC2)c1	D1 antagonist -34
CCOc1ccc2nc(NC(=O)C(CC)Sc3nc(C)cc(=O)[nH]3)sc2c1 (centres undefined)	D1 antagonist -42.2
CCOC(=O)c1c(-c2ccccc2)csc1NC(=O)c1nc(S(=O)(=O)CC)ncc1Cl	D1 antagonist -47.4
Cc1ccc(Cl)cc1Nc1sc(C(=O)c2ccccc2)c(N)c1S(=O)(=O)c1ccccc1	D1 antagonist -51, D1 agonist 54
CCc1ccc(-n2c(=O)c3sc4ccccc4c3n(CC(=O)NC3CCCCC3)c2=O)cc1	none
Cc1ccc(S(=O)(=O)c2nc(-c3ccco3)oc2SCc2ccccc2Cl)cc1	none
COc1ccc(C(=O)O)cc1S(=O)(=O)Nc1cccc(C)c1	none
NC1=NC(=Nc2ccc(Cl)cc2)c2ccccc21	D1 antagonist -41
Cc1ccc(Nc2c(-c3cc(Br)ccc3F)nc3cc(C)ccn23)cc1	none
CCOC(=O)c1ccc(NC(=O)CSc2nc3sc(C(=O)O)c(C)c3c(=O)[nH]2)cc1	none
COc1ccccc1NC(=O)CSc1ncc2c(n1)-c1ccccc1N(Cc1ccccc1C)S2(=O)=O	none
O=C(CCCn1c(=O)c2ccccc2n(CC(=O)Nc2cccc(Cl)c2)c1=O)NCc1ccc2c(c1)OCO2	none
COCc1c(C(=O)N2CCN(CCOc3ccccc3)CC2)oc2ccccc12	D1 antagonist -45.4 (no result: D1 PAM)
CC1=CC(C)(C)N(C(=O)c2ccccc2)c2ccc(C)cc21	D1 agonist 57
CCN1CCN(c2ccc(S(=O)(=O)N3CCCCC3)cc2NC(=O)Cc2ccccc2)CC1	none
O=C(c1ccc2c(c1)N(Cc1cccc(Cl)c1)C(=O)c1ccccc1S2=O)N1CCN(c2cccc(C(F)(F)F)c2)CC1 (centres undefined)	none
CC(Sc1nc(N)cc(=O)[nH]1)C(=O)Nc1nc2c(s1)CCCC2 (centres undefined)	D1 antagonist -41
CCN(CC)C(=O)Oc1ccc2c(c1)O/C(=C\c1ccco1)C2=O	none
COc1ccccc1OCCNC(=O)CCNC(=O)c1ccccc1OC	none
O=C(COc1ccc(S(=O)(=O)Nc2ccc(Cl)cc2)cc1)N1CCOCC1	D1 agonist 31
Cc1ccc(Cn2nc(C)c(NC(=O)CSc3nc4c(c(C(F)(F)F)n3)CCc3ccccc3-4)c2C)cc1	D1 antagonist -86.5
O=C(Nc1ccc(C(=O)NCC2CCN(Cc3ccccc3F)CC2)cc1)C1=CSCCO1	none
C=CCC(CC=C)(CNC(=O)C(=O)Nc1cccc(C(F)(F)F)c1)c1ccccc1	D1 agonist 30.1
CC1(C)C2([N+](=O)[O-])CN3CC1([N+](=O)[O-])CN(C2)C3C(O)C(O)C(O)CO (centres undefined)	TRHR PAM 31
O=C(C1CCC1)N1CCN(c2ccc(C(F)(F)F)cc2[N+](=O)[O-])CC1	D1 antagonist -40
S=C(NCC1CCCO1)N1CCN(c2cccc(Cl)c2)CC1 (centres undefined)	none
CNC(=O)c1[nH]cnc1C(=O)N[C@@H](C)C(=O)OCc1ccccc1	D1 antagonist -33.5
CCOCCCn1c(=N)c(C(=O)NCc2cccnc2)cc2c(=O)n3ccccc3nc21	none
Cc1cccc(NC(=O)c2cc(-c3ccc4c(c3)OCCO4)on2)c1	D1 antagonist -66, D1 agonist 35
CC(NC(=O)CN1C(=O)NC(C)(c2cccc3ccccc23)C1=O)c1ccccc1 (centres undefined)	none
COc1ccccc1CCN1COc2c(cc3c(C)c(C)c(=O)oc3c2C)C1	D1 antagonist -31
Cc1cc(O)cc2c1C(=O)/C(=C/c1ccco1)O2	D1 agonist 42
COCCNC(=O)C(=O)Nc1cc2c3c(c1)CCC(=O)N3CCC2	D1 antagonist -31
COC1=C(Nc2ccc(OC)cc2)C(=O)c2ccccc2C1=O	none
CC(C)CCNC(=O)C(=O)NCCC1=CCCCC1	D1 antagonist -46.9
C/C(Cn1cnc([N+](=O)[O-])n1)=N/NC(=O)COc1c(Cl)cc(Cl)cc1Cl	D1 antagonist -30.4

Bioassay records deposited in PubChem BioAssay by National Center for Advancing Translational Sciences (NCATS).
